Rows were chosen to be rich in hits. Some 3.4% of all compounds tested hit in one or more screens of this group.
esBAF inh: SWI/SNF esBAF complex inhibition | AID 602393 | mouse ES cells, Bmi1-luciferase knock-in reporter, 24 h; 100% = twice the neutral-well signal | reporter increase, % at 12.5 µM | actives 2% (n = 350,000); in the data active = activation above about 40%;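 also: a rise in the Bmi1 reporter signal indicates esBAF inhibition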
HSF1 inh: HSF1 inhibition; activity change, negative = inhibition, % at 7.5 µM (by protocol); NIH3T3-HGL HSE-luciferase, MG132-induced, luminescence 8 h; active compounds read low; actives 0.77% (n = 300,000);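 active = more than half of replicate wells show activity change below -50%, luminescence cut by over half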;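 also: luciferase reports HSF-1 transcriptional activity via heat shock element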
HSF-1 act: increases HSF-1 driven luciferase reporter signal; AID 504408; NIH3T3-HGL HSF-1 luciferase reporter, MG132, 8 h; 100% = twice DMSO control signal; activation, % at 9 µM; actives 1.7% (n = 300,000);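 active = mean replicate activation of at least 50% with a set share of replicates each reaching 50%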
Vif imaging: HIV Vif inhibition; HEK293T cells, Vif self-association by quenched fluorescence, imaging, 24 h; inhibition, % at 7.49 µM; actives 0.35% (n = 340,000); AID 602346; in the data active = inhibition above about 50%, passing the limit was not always enough
A number is an active result; 0 = inactive; ? = inconclusive; - = no result shown.

SMILES | esBAF inh | HSF1 inh | HSF-1 act | Vif imaging
O=C(Cc1ccccc1)Nc1nnc(-c2cccs2)s1 | 51.6 | 0 | 0 | 0
Cc1ccc(N=C(NOCc2ccc(Cl)cc2Cl)c2nonc2N)c(C)c1 | - | 0 | 59 | 0
C/C=C/c1ccc([C@H]2[C@@H](CNC(=O)CC)N(Cc3ccccn3)[C@H]2CO)cc1 | 0 | - | - | -
CNC[C@@H]1Oc2ccc(N(C)C)cc2C(=O)N([C@H](C)CO)C[C@@H]1C | 0 | - | - | -
CCCOc1ccc(OCCSc2nnc(N)s2)cc1 | 53 | 0 | 125 | 0
CC(=O)n1cc(C(C[N+](=O)[O-])SCCN)c2ccccc21 (stereo unspecified) | - | 0 | 59 | 0
CCOC(=O)CNC(=O)Cn1cnc2c(nnn2-c2ccc(F)cc2)c1=O | 0 | 0 | 0 | 0
Cc1cccc(-c2noc(CN(C)C(=O)c3ccc4c(c3)OCO4)n2)c1 | 0 | 0 | 0 | 0
CNCc1c(OCc2ccc(F)cc2)ccc2ccccc12 | 0 | 0 | 0 | 0
Cc1[nH]c2ccc(C(=O)OCCN(C)C)cc2c1C | 0 | 0 | 0 | 0
O=C(CCC(=O)c1ccc(F)cc1)Nc1cc(Cl)cc(Cl)c1 | 0 | 0 | 58 | 0
CCCn1cc(NC(=O)c2cc(-c3ccccc3)on2)cn1 | 53 | 0 | 0 | 0
CCOC(=O)c1c(CSc2ccccc2)n(C)c2ccc(O)c(CN3CCOCC3)c12 | 0 | 0 | 70 | 0
Cc1cc(/C=N/NC(N)=S)c(C)n1-c1ccc(Br)cc1 | - | 0 | 0 | 0
C[C@H](CO)N1C[C@H](C)[C@H](CN(C)C(=O)Nc2cccc3ccccc23)OCCCC[C@H](C)Oc2ccc(NC(=O)Cc3ccccc3)cc2C1=O | 0 | - | - | -
CCC(=O)N(C)C[C@H]1Oc2ncc(C#CC(C)(C)O)cc2C(=O)N([C@H](C)CO)C[C@H]1C | 0 | - | - | -
COc1ccccc1C#Cc1cnc2c(c1)C(=O)N([C@@H](C)CO)C[C@H](C)[C@H](CN(C)C)O2 | 0 | - | - | -
CN(C)CCCNC(=O)C[C@H]1CC[C@H]2[C@H](COc3ccc(NS(C)(=O)=O)cc3C(=O)N2C)O1 | 0 | - | - | -
CC(C)CC(/C(O)=C(\C#N)c1nc2ccccc2[nH]1)N1C(=O)c2ccccc2C1=O (stereo unspecified) | 0 | 0 | 75 | 0
Cc1noc(C)c1C(=O)Nc1sc(C)c(-c2ccccc2)c1C#N | 0 | 0 | 0 | 0
CS(=O)(=O)c1ccc(C(=O)OCC(=O)NC(=O)C2CCCCC2)cc1[N+](=O)[O-] | - | 0 | 70 | 0
CCCNC(=O)Nc1ccc(C)cc1C | 0 | 0 | 51.4 | 0
C[C@@H]1CCCCO[C@H](CN(C)S(C)(=O)=O)[C@@H](C)CN([C@@H](C)CO)C(=O)c2cc(NC(=O)Nc3ccc4c(c3)OCO4)ccc2O1 | 0 | - | - | -
C[C@H]1CCCCO[C@H](CN(C)C(=O)NC2CCCCC2)[C@@H](C)CN([C@@H](C)CO)C(=O)c2cc(N(C)C)ccc2O1 | 0 | - | - | -
CCOc1ccc(NC(=O)CC2C(=O)N(C)C(=S)N2Cc2ccco2)cc1 (stereo unspecified) | - | 0 | 0 | 0
SMILES | esBAF inh | HSF1 inh | HSF-1 act | Vif imaging
O=C(Nc1cccc(O)c1)c1cc(-c2cccs2)on1 | 81 | 0 | 0 | 0
Cc1ccc(CSc2nnc(SCC(=O)N/N=C/c3c(C)nn(-c4ccccc4)c3C)s2)cc1 | - | 0 | 65.1 | 0
O=C(c1cc(C(=O)N2CCCC2)cc([N+](=O)[O-])c1)N1CCCC1 | 0 | 0 | 0 | 0
Nc1ccc(/C=C/C(=O)c2cccs2)cc1 | 68.2 | 0 | 0 | ?
Cc1ccc(NC(=O)CCc2c(C)nn(-c3ccc(N4CCCCC4)nn3)c2C)cc1C | 0 | 0 | 56.0 | 0
Nc1nc(Nc2ccc(Cl)cc2Cl)nc(C(F)(F)F)n1 | 63.9 | - | - | 0
C[C@H](CO)N1C[C@H](C)[C@H](CN(C)C)Oc2ncc(-c3ccc(C(=O)N(C)C)cc3)cc2C1=O | 0 | - | - | -
CC(=O)c1sc(NC(=O)c2oc3ccc(F)cc3c2C)nc1C | 49.8 | - | - | 0
O=C(CSc1nnc2ccccn12)N1CCc2ccccc2C1 | 52 | 0 | 0 | 0
Cc1[nH]n(-c2ccccc2)c(=O)c1/C=N/N1C(=O)c2ccc3c4c(ccc(c24)C1=O)CC3 | 0 | 0 | 75 | 0
N#C/C(=C\c1ccc([N+](=O)[O-])cc1)c1nc(C2CC2)cs1 | - | 0 | 57 | 0
CN(C(=O)COC(=O)c1ccc(Cl)cc1N)C1CCCCC1 | - | 0 | 59 | 0
COc1ccc(NC(=O)Nc2ccc3c(c2)C(=O)N([C@@H](C)CO)C[C@H](C)[C@@H](CN(C)S(=O)(=O)c2cn(C)cn2)OCCCC[C@H](C)O3)cc1 | 0 | - | - | -
O=C(Nc1ccc2c(c1)oc1ccccc12)c1cccnc1 | 68.2 | 0 | 0 | 0
CC1=Nc2ccc3ccccc3c2C1(C)C | - | 0 | 0 | 53.0
Cc1ccc(S(=O)(=O)Nc2ccc3c(c2)C(=O)N([C@H](C)CO)C[C@H](C)[C@H](CN(C)C(=O)c2ccccc2)OCCCC[C@H](C)O3)cc1 | 0 | - | - | -
Cn1ccnc1SCC(=O)N1CCc2ccccc21 | 0 | 0 | 0 | 0
COc1ccccc1C(=O)Nc1ccc2c(c1)OC[C@H](C)N(C(C)=O)C[C@H](C)[C@@H](OC)CN(C)C2=O | 0 | - | - | -
CCCCCCOC(=O)C(C#N)c1nc2ccccc2nc1N1CCOCC1 (stereo unspecified) | 0 | 0 | 0 | 182
Cc1cccn2c(=O)c3cc(S(=O)(=O)c4ccc(F)cc4)c(=N)n(Cc4ccco4)c3nc12 | 0 | 0 | 98 | 0
Cn1cnc(S(=O)(=O)N[C@@H]2CC[C@H](CC(=O)NCC3CCCCC3)O[C@@H]2CO)c1 | 0 | - | - | -
O=C(NCc1ccccc1)c1nc(S(=O)(=O)Cc2ccccc2)ncc1Cl | 0 | 0 | 147.1 | 0
CCCNC(=O)Nc1ccc2c(c1)C(=O)N(C)C[C@H](OC)[C@@H](C)CN(C(=O)C1CCCCC1)[C@@H](C)CO2 | 0 | - | - | -
CSc1nc(-c2ccc(Cl)cc2)nn1S(=O)(=O)c1ccccc1 | ? | 0 | 0 | 0

From PubChem
